Measurements: PubChem BioAssay AID651644 (National Center for Advancing Translational Sciences (NCATS), 2012)
The campaign covered roughly 360,000 compounds. About 750 (0.21%) were called active. Roughly 2% stayed inconclusive and do not appear here. The call rests on the fitted dose curve; in most records, active means well fitted falling curve with a large enough effect; inconclusive means small, poorly fitted or top-dose-only effect; inactive means no such curve, though single readings can be large or run the other way. Shown is part of a subset that was picked to be rich in actives. Where a call stands in place of a potency, no number is given.

experiment: qHTS Assay for Inhibitors of the HIV-1 protein Vpr; further: nearly all actives have a fitted effect of over 50% in size; details: S. pombe RE007 Vpr strain, BacTiter-Glo ATP luminescence, 24 h; series mostly up to 92.2 µM
From the text: Human immunodeficiency virus type 1 (HIV-1), the causative agent of AIDS, contains a protein called viral protein R (Vpr) that plays an important role in the viral life cycle and the pathogenesis of HIV-1.
These Vpr specific activities include cytoplasmic-nuclear shuttling, induction of cell cycle G2 arrest and cell killing. The cytoplasmic-nuclear shuttling is believed to participate in nuclear transport of the proviral integration complex (PIC). The cell cycle G2 arrest induced by Vpr is thought to suppress human immune functions by preventing T cell clonal expansion and to provide an optimized cellular environment for maximal levels of viral replication. In addition, Vpr induces apoptosis, which may contribute to the depletion of CD4 T cells in HIV-infected patients. Since the Vpr-specific activities have been linked to such clinical manifestation of AIDS as activation of viral replication, suppression of host immune responses and depletion of CD4+ T-lymphocytes, identification of new molecular probes that can inhibit the Vpr activities could potentially provide a new approach to reduce Vpr-mediated detrimental effects in HIV-infected patients, and thus prolong patient's lives. Currently, there are no anti-Vpr drugs.
A fission yeast (Schizosaccharomyces pombe) model system for the Vpr studies has been developed which measures HIV-1 Vpr-induced cell death. This assay will be used for to screen the NIH Molecular Libraries Small Molecule Repository (MLSMR) identify small molecule HIV-1 Vpr inhibitors.
NIH Chemical Genomics Center [NCGC]
NIH Molecular Libraries Probe Centers Network [MLPCN]
Assay Submitter (PI): Richard Zhao, University of Maryland
The fission yeast RE007 strain was used, which carries a single integrated copy of HIV-1 vpr gene in the yeast chromosome. The starting culture was frozen stock 100ul of yeast RE007 in 150ml of *PMG+AL medium, Incubation in 30 degree plus 99% humidity for 18 hours. Next day dispensed 2.5ul of PMG+AL medium in each well to 1536 well white solid plate, then 23nL compound were delivered to each well using a pin tool. Check OD for overnight culture and add cell density at 0.01 for each well, incubation in 30 degree plus 99% humidity for 24 hours. After add 5 ul of *BacTiter/Glo detect reagent to each well at room temperature for 5 minutes then to red out results with Viewlux CCD camera.
Potency means the concentration at half of the fitted maximal effect.

Compound | Potency | activity change, negative = less growth
COc1ccc(C(=O)C(OP(=O)(OC)OC)c2ccccc2OC)cc1 (stereo unspecified) | inactive | –
CN1CCN(C(=O)c2ccccc2NC(=O)COc2ccccc2Cl)CC1 | inactive | –
Cc1[nH]nc(SCC(=O)NCC(C)C)c1[N+](=O)[O-] | inactive | –
CCCCOC(=O)c1ccc(N2C(=O)CC(N3CCN(C/C=C/c4ccccc4)CC3)C2=O)cc1 (stereo unspecified) | inactive | –
COC(=O)c1cc(C(=O)OC)cc(N2C(=O)CC(N3CCN(c4ccccc4)CC3)C2=O)c1 (stereo unspecified) | inactive | –
Cc1ccccc1OCC(=O)NCC(=O)OCC(=O)c1ccc2ccccc2c1 | inactive | –
COCCCNC(=O)C1CCN(c2ccc(N3CCOCC3)nn2)CC1 | inactive | –
CCCCc1c(O)nc2n(c1=O)CCS2 | inactive | –
COC(=O)c1ccc(CNC(=O)c2ccc3oc(C(C)C)nc3c2)cc1 | inactive | –
Cc1ccc(S(=O)(=O)N(c2cccc(C)c2)C2CCS(=O)(=O)C2)cc1 (stereo unspecified) | inactive | –
O=C(c1cccc(Br)c1)N1CCN(C2=NS(=O)(=O)c3ccccc32)CC1 | inactive | –
O=c1c2ccccc2ncn1CCc1ccncc1 | inactive | –
Cc1cccc(NS(=O)(=O)c2ccc(-c3cnc(C4CC4)o3)cc2)c1 | inactive | –
COc1ccc(C(=O)Nc2ccccc2C(=O)N/N=C/c2ccc(O)c(OC)c2)cc1 | 7.94 µM (active) | –
Cc1nnsc1C(=O)Nc1cccc(Cl)c1C | inactive | –
O=C(NNC1CC(=O)N(c2cccc(Cl)c2)C1=O)c1cccnc1 (stereo unspecified) | inactive | –
COc1ccc(C(O)C(O)(C(=O)OC(C)C)c2ccc(C)cc2)cc1 (stereo unspecified) | inactive | –
COc1ccc(NC(=O)c2cccc(Cl)c2)c[n+]1[O-] | inactive | –
O=C(Nc1ccccc1F)c1ccc(Cn2cc(Br)cn2)cc1 | inactive | –
CCC1Nc2ncnc(N3CCN(c4ccccc4)CC3)c2N(Cc2ccc(Cl)cc2)C1=O (stereo unspecified) | inactive | –
O=C(NC(c1ccc(-c2ccccc2)cc1)c1cnccn1)C1CCN(CCOc2ccc(Cl)cc2Cl)CC1 (stereo unspecified) | – | -8.16% [at 18.4 µM] (inactive)
Cc1ccc2c(Cl)c(C(=O)Nc3nn[nH]n3)sc2c1 | inactive | –

Compound | Potency | activity change, negative = less growth
CCOC(=O)N(Cc1ccccc1)C1CC1 | inactive | –
Cc1c(C(=O)OCC(=O)N(CCC#N)c2ccccc2)oc2c1ccc1ccccc12 | inactive | –
O=C(N/C(=C/c1ccc(Cl)cc1)C(=O)N1CCCCC1)c1ccco1 | inactive | –
CCOC(=O)c1ccc(N2C(=O)CC(Sc3nc(O)c(CC)c(=O)[nH]3)C2=O)cc1 (stereo unspecified) | inactive | –
CC1CCc2c(sc3nc4n(c(=O)c23)CCS4)C1 (stereo unspecified) | 12.6 µM (active) | –
CCn1cc(C(=O)N[C@@H](C)C(=O)NCCO)c(=O)c2cc3c(cc21)OCO3 | inactive | –
O=C(Nc1ccc(F)cc1)Nc1nnc([C@H]2C[C@H](O)[C@@H](CO)O2)s1 | inactive | –
CC1(C)CC[C@]2(C(=O)O)CC[C@]3(C)C(=CCC4[C@@]5(C)CC[C@H](O)C(C)(C)C5[C@H](O)C[C@]43C)[C@@H]2C1 (stereo partly specified) | inactive | –
Cc1ccc(NC(=O)C2CCC(C(C)(C)C)CC2)cc1S(=O)(=O)N1CCOCC1 (stereo unspecified) | inactive | –
CC(C)OC(=O)c1ccc(NCc2cc(O)ccc2O)cc1Cl | 28.2 µM (active) | –
CCCCCCCCc1c(O)nc(-n2[nH]c(C)c(CCO)c2=O)[nH]c1=O | inactive | –
Cc1[nH]c(C)c(S(=O)(=O)N2CCC(C)CC2)c1C(=O)N1CCCC1 | inactive | –
COc1ccc(C(=O)CN2C(=O)NC3(CCc4ccccc43)C2=O)c(OC)c1 (stereo unspecified) | inactive | –
CC(NC(=O)COC(=O)c1ccc(Cl)cc1O)c1ccc(F)cc1 (stereo unspecified) | inactive | –
NC(=O)Nc1ccccc1C(=O)NCCc1ccccc1 | inactive | –
O=C(NCCc1ccccn1)c1cccnc1Oc1ccc(Cl)cc1 | inactive | –
CC1Cc2ccccc2N1C(=O)c1cc2sccc2n1Cc1ccccc1 (stereo unspecified) | inactive | –
CCOC(=O)c1c(Cc2ccc(Cl)cc2)c[nH]c1C | inactive | –
Cc1cccc(C)c1NC(=O)Nc1ccccc1-n1ccnc1 | inactive | –
Cc1nonc1C(=O)N/N=C/c1ccc(O)cc1 | 25.1 µM (active) | –
Cc1ccc(-c2nn(-c3ccc(F)cc3)cc2C(=O)NCC(c2cccs2)N2CCOCC2)cc1 (stereo unspecified) | inactive | –
COC(=O)/C=C\C(=O)Nc1cccc([N+](=O)[O-])c1 | 7.94 µM (active) | –

Compound | Potency | activity change, negative = less growth
O=C(O)c1cscn1 | inactive | –
CN(O)C(=S)c1ccccc1 | 12.6 µM (active) | –
COc1ccccc1N1CCN(S(=O)(=O)c2ccc3c(c2)NC(=O)CS3)CC1 | inactive | –
CCCCn1c(N)c(N(CCC(C)C)C(=O)COC(=O)c2ccc(CC)cc2)c(=O)[nH]c1=O | inactive | –
O=C(Nc1ccc(Br)cn1)c1ccc([N+](=O)[O-])o1 | 17.8 µM (active) | –
O=S(=O)(NCCS(=O)(=O)N1CCN(c2ccccc2)CC1)c1ccc(F)cc1 | inactive | –
CCc1nnc(NC(=O)CSCc2cc(=O)n3cc(C)sc3n2)s1 | inactive | –
Cc1cccc(C(=O)N2CCCC(Nc3ccc(C(C)C)cc3)C2)n1 (stereo unspecified) | inactive | –
CCC1=C(OC(=O)N(CC)CC)N2C(=O)OC(=NCCc3c[nH]c4ccccc34)[C@]2(C)[C@H]2C1=CC[C@H]1C(=O)N(CC)C(=O)[C@H]12 | inactive | –
COc1ccc(C(CNC(=O)c2cc(S(=O)(=O)Nc3cccc(C)c3)ccc2C)N2CCCC2)cc1 (stereo unspecified) | inactive | –
CCOC(=O)c1ccc(N2C(=O)CC(N3CCC(C(=O)OCC)CC3)C2=O)cc1 (stereo unspecified) | 12.6 µM (active) | –
CC(NC(=O)COC(=O)C1CCN(S(=O)(=O)c2ccccc2C(F)(F)F)CC1)c1ccccc1 (stereo unspecified) | inactive | –
CC[C@]1(C(=O)OC)[C@H]2C(=O)N(C)C(=O)[C@H]2[C@H]2CN(C)C(=NCc3ccccc3)N21 | inactive | –
COc1ccc(N2CCN(C3CC(=O)N(c4ccc5c(c4)OCCO5)C3=O)CC2)cc1 (stereo unspecified) | inactive | –
CC(C)NC(=O)CSc1ccccc1C(=O)NCc1ccc2c(c1)OCO2 | inactive | –
O=C(CCn1nnnc1CN1CCOCC1)N1CCC(c2ccccc2Cl)C1 (stereo unspecified) | inactive | –
CCOc1ccc(NCCC(=O)c2ccc3c(c2)OCO3)cc1 | 31.6 µM (active) | –
CCOc1ccc(C(=O)CCN2CCOCC2)cc1 | 39.8 µM (active) | –
Cc1ccc2cc3cc(C(=O)N4CCCCCC4)oc3nc2c1 | inactive | –
O=C(NC1=CC(=O)c2ccccc2C1=O)c1ccccc1 | 12.6 µM (active) | –
O=S1(=O)CCOC[C@H](CC2CCCCC2)N1Cc1ccc(F)cc1 | inactive | –
CN(C)C(=O)c1cccc(-c2cnc3sc(NCc4ccc5c(c4)OCO5)nn23)c1 | inactive | –
